Beta cell apopt = inhibitors of cytokine-induced beta cell apoptosis, primary screen, luminescence; INS-1E cytokine-induced death, ATP luminescence, 48 h; percent of positive-control rescue, neutral wells zero; protection from apoptosis, % (test concentration not listed); 300,000 tested, 0.8% active; AID 435005, 2010;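 active = Every replicate reaches about 75%, or at least half do and their mean reaches it too, limit read from the data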;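 also: 0% = cytokine-treated negative control wells and 100% = positive control rescue; higher means more ATP so stronger rescue from cytokine killing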
Calb FLC = C. albicans growth inhibition with fluconazole, primary screen, CaCi-2 strain, Alamar Blue fluorescence | C. albicans CaCi-2 (fluconazole-resistant clinical isolate) + fluconazole, 48 h | growth inhibition, % (test concentration not listed) | 300,000 tested, 0.57% active;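 active = growth inhibition above about 58% in most replicates, limit read from the data, passing the limit was not always enough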;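 also: all wells also contain fluconazole at 8 µg/ml as a sub-toxic cotreatment; 0% = median of DMSO wells and 100% = median of geldanamycin control wells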
CSC inhib = cancer stem cell viability inhibitors, primary screen, luminescence; cancer stem cell-like cells viability; inhibition, % at 7.5 µM; 300,000 tested, 1.1% active; AID 2717, 2010; in the data active = inhibition above about 75%; tested in HMLE shEcad cells
SKKanGAS inh = S. pyogenes SKKanGAS growth inhibitors in kanamycin, primary screen, streptokinase expression inhibitor project, SKKanGAS strain, BacTiter-Glo luminescence; 6 h; inhibition, % at 7.5 µM; 300,000 tested, 1.3% active;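 active = mean replicate score, as percent of positive control median, at least 50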;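 also: strain carries kanamycin resistance gene driven by streptokinase promoter and grows in 40 µg/ml kanamycin; loss of luminescence reflects streptokinase promoter inhibition or plain growth inhibition; 0% = median of DMSO wells and 100% = positive control at its reference dose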
MPTP block = mitochondrial permeability transition pore inhibitors, primary screen, biochemical, isolated mouse mitochondria, absorbance. AID 602449, 2012. 360,000 tested, 1.4% active. inhibition, % at 10 µM. Ca2+ swelling absorbance, 30 min;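 active = inhibition of 50% or more, scaled per plate between neutral and stimulator controls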;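 also: 0% = DMSO wells given calcium and 100% = 1 mM EGTA wells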
Mdm2-MdmX inh = inhibitors of human Mdm2-MdmX association, primary screen, cell-based, luminescence, split luciferase, SaOS-2, uHTS | Protein Mdm4 (Homo sapiens) + E3 ubiquitin-protein ligase Mdm2 (Homo sapiens), … | SaOS-2 split-luciferase Mdm2/MdmX complementation | inhibition, % at 8 µM | 330,000 tested, 3% active | AID 485346, 2010;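 active = inhibition of at least 50% at 8 µM in the primary screen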
Target sequence (O15151 whole entry, looked up): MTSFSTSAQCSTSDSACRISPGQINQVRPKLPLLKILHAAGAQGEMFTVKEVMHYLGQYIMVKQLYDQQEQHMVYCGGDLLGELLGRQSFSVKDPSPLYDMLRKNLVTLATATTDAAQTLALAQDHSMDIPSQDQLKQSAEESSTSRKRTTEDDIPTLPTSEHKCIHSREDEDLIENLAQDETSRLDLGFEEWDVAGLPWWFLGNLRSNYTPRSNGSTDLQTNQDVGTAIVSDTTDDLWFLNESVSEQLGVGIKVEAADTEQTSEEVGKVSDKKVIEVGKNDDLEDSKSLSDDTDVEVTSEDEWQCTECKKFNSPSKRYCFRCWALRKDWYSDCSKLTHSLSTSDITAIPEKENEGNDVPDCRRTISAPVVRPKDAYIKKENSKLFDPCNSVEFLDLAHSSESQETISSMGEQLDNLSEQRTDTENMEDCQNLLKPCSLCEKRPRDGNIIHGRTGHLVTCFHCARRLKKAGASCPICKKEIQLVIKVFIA
Target sequence (Q00987 whole entry, looked up): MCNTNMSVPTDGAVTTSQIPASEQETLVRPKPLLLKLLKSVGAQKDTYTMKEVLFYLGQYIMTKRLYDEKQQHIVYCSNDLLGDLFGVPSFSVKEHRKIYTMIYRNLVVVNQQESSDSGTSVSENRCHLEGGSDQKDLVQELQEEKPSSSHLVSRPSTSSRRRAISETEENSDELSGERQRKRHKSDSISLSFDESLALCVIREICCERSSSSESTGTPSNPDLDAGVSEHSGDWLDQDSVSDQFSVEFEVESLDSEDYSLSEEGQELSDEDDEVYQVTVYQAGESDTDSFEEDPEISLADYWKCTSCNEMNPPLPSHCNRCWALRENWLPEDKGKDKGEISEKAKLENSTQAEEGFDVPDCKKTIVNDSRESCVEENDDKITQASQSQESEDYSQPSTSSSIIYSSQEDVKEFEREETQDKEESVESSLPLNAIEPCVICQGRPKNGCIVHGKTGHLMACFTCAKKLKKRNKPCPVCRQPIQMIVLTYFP
Mdm2-MdmX conf = Mdm2-MdmX complex disruptors, retested hits, confirmation, luminescence, single concentration; shares compounds with Mdm2-MdmX inh; Mdm2-MdmX binding, luminescent assay; inhibition, % at 8 µM; 10,000 tested, 55% active; in the data active = inhibition above about 40%
Full FLuc ctr = full-length luciferase signal inhibition, confirmation, counter-screen for Mdm2/MdmX interaction inhibitor project, cell-based, single concentration, SaOS-2; shares compounds with Mdm2-MdmX inh; inhibition, % at 8 µM; 6,200 tested, 77% active; SaOS-2 full-length luciferase counterscreen, luminescence;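 active = mean inhibition at 8 µM reaching about 37%, which flags the compound as non-specific, limit read from the data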;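 also: p53-null SaOS-2 cells with luciferase driven by a doxycycline-inducible promoter; compound on cells about two nights before reading with doxycycline added after day one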
An asterisk follows results filed as active; ? = inconclusive; nt = no result given. Shown are actives, neighbours in structure and some others; about 5.4% of the full set was active somewhere.

SMILES | Beta cell apopt | Calb FLC | CSC inhib | SKKanGAS inh | MPTP block | Mdm2-MdmX inh | Mdm2-MdmX conf | Full FLuc ctr
O=c1[nH]c(CSc2ncn[nH]2)nc2ccccc12 | 1 | 9 | -20 | -6 | 0 | -1 | nt | nt
CCN(CC)CCNC(=O)c1ccc(NC(=O)c2cccc(S(=O)(=O)N3c4ccccc4CC3C)c2)cc1 (stereo unspecified) | -5 | 10 | 22 | 0 | 0 | 80* | 27 | nt
CN(C)S(=O)(=O)c1ccc(N2CCCC2)c(C(=O)N2CCN(S(=O)(=O)c3cccc(F)c3)CC2)c1 | 4 | 20 | -11 | 17 | -1 | 0 | nt | nt
COc1ccccc1CNC(=O)CS(=O)(=O)Cc1ccccc1 | -3 | -10 | -7 | nt | 0 | 25 | nt | nt
Cc1ccc(-c2ccnc3c(Br)c(C)nn23)cc1 | -4 | 33 | 14 | 6 | -1 | 25 | nt | nt
O=C1N[C@@H](Cc2c[nH]c3ccccc23)COC(=O)[C@@H](Cc2ccc(F)cc2)CC/C=C/C[C@@H]1CC(=O)N(CCO)Cc1ccccc1 | nt | nt | nt | nt | -4 | 59* | 32 | nt
COc1cc(/C=N/NC(=O)c2c(-c3c(Cl)cccc3Cl)noc2C)ccc1OCC(N)=O | nt | -12 | nt | -6 | -1 | 14 | nt | nt
COc1ccc(C2NN=C(c3ccc(C)cc3)S2)cc1 (stereo unspecified) | 2 | -11 | -8 | -7 | -1 | nt | nt | nt
CCCCCOC(=O)c1[nH]c2c(c1C)C(=O)CC(c1ccco1)C2 (stereo unspecified) | -3 | 0 | 73 | 0 | 0 | 65* | 52* | 89*
CC#CCN1c2ccccc2[C@]23C[C@@H](C(=O)OC)N(C(=O)c4ccc(Br)cc4)C2=NC(C(=O)OC)=C(C(=O)OC)[C@H]13 | -5 | 14 | 40 | 3 | nt | 96* | 76* | 68*
Cc1cccc(NC(=O)Nc2ccc(Cl)cc2)n1 | -2 | -3 | -11 | -1 | 1 | -8 | nt | nt
O=[N+]([O-])c1ccc(Sc2nc3ccccc3o2)c([N+](=O)[O-])c1 | 48 | 93* | 106* | 9 | 0 | 99* | 76* | 3
COc1cccc(C2NC(C)(C(=O)O)C3C(=O)N(C(C)C)C(=O)C23)c1O (stereo unspecified) | nt | 18 | -19 | 6 | -2 | -11 | nt | nt
O=C(Cc1n[nH]c(=O)c2ccccc12)N1CCN(S(=O)(=O)c2ccc(F)c(Cl)c2)CC1 | 3 | nt | -6 | nt | 1 | 0 | nt | nt
CCCCCCSc1ccc(-c2nc3cc(C)ccn3c2NC2CCCCC2)cc1 | 6 | nt | 52 | nt | 2 | 51* | -2 | nt
O=C(NCCN1C(=O)S/C(=C\c2ccc(Cl)c([N+](=O)[O-])c2)C1=O)C1=COCCO1 | -2 | nt | 52 | -12 | 11 | 96* | 58* | 57*
CCc1cccc(C)c1NC(=S)NCCc1c(C)[nH]c2ccc(C)cc12 | 3 | -14 | 5 | 10 | 1 | 64* | 54* | 41*
Fc1ccc(NC(=S)Nc2ccc(Cl)cc2Cl)cc1 | -3 | -27 | 3 | -18 | nt | 10 | nt | nt
C[C@H](NC(=O)c1nc[nH]c1C(=O)N[C@@H](Cc1ccccc1)C(=O)OC(C)(C)C)c1ccccc1 | -9 | 11 | 48 | 54* | -1 | 50* | -4 | nt
CCc1ccccc1NC(=O)CN1CCN(C(=O)CN2C(=O)NC3(CCCC3)C2=O)CC1 | nt | nt | nt | nt | 0 | -6 | nt | nt
CC(C)n1nnnc1C1c2ccccc2C(=O)N1CCc1ccc(O)cc1 (stereo unspecified) | nt | nt | nt | nt | 0 | nt | nt | nt
CCN(CCn1cccn1)C(=O)CC1C(=O)NCCN1Cc1ccc(F)cc1 (stereo unspecified) | -3 | 0 | 1 | 3 | -1 | 6 | nt | nt
COc1ccc(NS(=O)(=O)c2cc(NC(=O)c3cc(F)c(F)cc3Cl)ccc2N2CCOCC2)cc1 | 13 | nt | -4 | nt | 0 | 51* | 12 | nt
Fc1ccccc1C1c2[nH]c3ccccc3c2CCN1CCCn1cccn1 (stereo unspecified) | -4 | -8 | -4 | 1 | 0 | 59* | 22 | nt
Cc1cc(NC(=O)C2CCCCC2)n(-c2nc3ccccc3[nH]2)n1 | 24 | -3 | 30 | 21 | 0 | 57* | 43* | 68*
SMILES | Beta cell apopt | Calb FLC | CSC inhib | SKKanGAS inh | MPTP block | Mdm2-MdmX inh | Mdm2-MdmX conf | Full FLuc ctr
Cc1cc(C)nc(N/N=C/c2cc(Br)ccc2O)n1 | 88* | -3 | 41 | 69* | 0 | 75* | 76* | 26
Cc1cc(NC(=O)c2c(F)cccc2F)n(-c2nc3ccccc3[nH]2)n1 | 36 | 5 | 53 | 37 | 17 | 53* | 27 | nt
Cc1cccc(N/N=C(\C#N)S(=O)(=O)C(C)(C)C)c1 | 13 | 25 | -9 | 2 | 1 | nt | nt | nt
COc1ccccc1NC(=O)C(C)OC(=O)/C=C/c1ccc2ccccc2n1 (stereo unspecified) | -6 | 15 | -2 | -7 | -2 | 12 | nt | nt
Cc1cc(C)n2ncc(C(=O)NCc3ccccc3)c2n1 | 2 | 4 | 2 | 1 | -1 | -14 | nt | nt
CCCCCCOC(=O)C(C#N)c1nc2ccccc2nc1N1CCN(CC)CC1 (stereo unspecified) | 5 | 26 | 25 | 6 | 4 | 60* | 32 | 70*
O=C(NNc1nc(-c2ccccc2)cs1)c1ccc(F)cc1 | -5 | -7 | 23 | 53* | 1 | 54* | 26 | nt
CCCn1c(=N)n(CC(O)c2ccco2)c2ccccc21 (stereo unspecified) | 1 | -7 | 4 | 0 | 1 | 14 | nt | nt
Cc1cccc(C(=O)Nc2cccc(C(=O)N/N=C/c3ccncc3)c2)c1 | -10 | 5 | -5 | -3 | 0 | 6 | nt | nt
Cc1cc(C(=O)CN2C(=O)c3ccccc3S2(=O)=O)c(C)n1-c1ccccc1 | 0 | -8 | -7 | 14 | -3 | 57* | 32 | nt
Cc1ccccc1OCC(O)Cn1c(=N)n(Cc2ccccc2)c2ccccc21 (stereo unspecified) | 64 | 16 | ? | -5 | 14 | 97* | 96* | 29
COC(=O)c1ccc2nc(C)cc(Nc3ccc(N(C)C)cc3)c2c1 | 14 | 11 | 14 | -3 | 0 | 5 | nt | nt
NC(=O)[C@H]1CC2(CC(c3cccc(NC(=O)COc4ccc(Cl)cc4)c3)=NO2)CN1C(=O)C(c1ccccc1)c1ccccc1 (stereo partly specified) | 22 | 12 | 35 | 36 | -3 | 60* | 14 | nt
NC(N)=N/N=C/c1ccc(OCc2ccccc2)c(OCc2ccccc2)c1 | 9 | 28 | 2 | ? | 2 | 96* | 67* | 65*
O=C(Nc1ccccc1N1CCCCC1)c1ccc(-c2ccc(Cl)cc2)o1 | 17 | 3 | nt | 7 | 27 | 30 | nt | nt
CCCN(CCC)S(=O)(=O)c1ccc(C(=O)Nc2nnc(-c3cc(OC)cc(OC)c3)o2)cc1 | nt | 0 | 57 | 102* | -29 | 51* | 1 | nt
